Experimental data reported in PubChem BioAssay AID1259343 (VanderVen Lab, College of Veterinary Medicine, Cornell …, 2017).
Screen size: about 6,200 compounds; about 2,900 (47%) were called active. No stated cut-off is given here; in the data, active means inhibition above about 50%; inactive means the rest. The set was probably picked from earlier hits. Some of the results follow.

test: Mycobacterium tuberculosis growth inhibition, primary screen (AID 1259343); conditions: inhibition: at 10 µM, hits give high values; outcome: 10 uM

| SMILES | inhibition |
| --- | --- |
| NC(=O)c1ccsc1NC(=O)c1ccc([N+](=O)[O-])s1 | -3.4% (inactive) |
| Cc1c(C(=O)NCc2ccccc2C(F)(F)F)sc(=O)n1Cc1cccc(C(F)(F)F)c1 | 18.8% (inactive) |
| O=C(CCl)c1ccc(NC(=O)c2ccco2)cc1 | 44.1% (inactive) |
| O=C(NC1CCCC1)c1occc1COc1ccccc1 | 60.1% (active) |
| Oc1ccc(CCNc2nccc(C3CCCC3)n2)cc1 | 51.5% (active) |
| Cc1cc(C)c2c(=O)[nH]c(SCc3nnc(-c4ccc(Cl)cc4)o3)nc2n1 | -6.74% (inactive) |
| O=c1cc(O)c2ccccc2o1 | -50.4% (inactive) |
| COC(=O)c1ccc(OC)c(CN2N=NC3C(=O)N(c4ccc(OC)c(Cl)c4)C(=O)C32)c1 (stereo unspecified) | 55.6% (active) |
| CN=c1scc(C)n1N=Cc1cc(Br)c(O)c(Br)c1 | -24.1% (inactive) |
| COc1ccc(Br)cc1CN(C)CC(=O)Nc1cc(Cl)cc(Cl)c1 | -7.89% (inactive) |
| O=c1ccc(-c2ccc(F)cc2)nn1Cc1ccccc1F | 33.9% (inactive) |
| O=[N+]([O-])c1ccc(NS(=O)(=O)Cc2ccccc2)cc1 | 73.9% (active) |
| Clc1ccc(CNc2c3c(nc4nncn24)CCC3)cc1 | 54.3% (active) |
| CCc1cc(=O)[nH]c(-n2nc(C)cc2NC(=O)C2CC2)n1 | 101% (active) |
| COc1cc(NC(=O)c2ccc(C)s2)cc(OC)c1OC | 6.84% (inactive) |
| COc1ccc(COc2ccccc2NC(C)=O)cc1Br | 36.3% (inactive) |
| FC(F)Oc1ccc(-c2csc(=Nc3cccnc3)n2CC2CCCO2)cc1 (stereo unspecified) | 38.5% (inactive) |
| Cc1ccc(C)c(-c2csc(NC(=O)c3cccs3)n2)c1 | 42.1% (inactive) |
| CCc1cc(=O)[nH]c(-n2nc(C)cc2NC(=O)Cc2ccc(OC)c(OC)c2)n1 | 48% (inactive) |
| CC(C)Cc1noc(-c2ccc(-c3ccc(O)cc3)nc2)n1 | 23.2% (inactive) |
| Cc1cc2cccc(C(=O)N3CCN4CCN(C)C(=O)C4C3)c2o1 (stereo unspecified) | 0.8% (inactive) |
| CCc1ncc(CN2CCC(C(=O)Nc3ccc(Oc4ccccc4F)cc3)CC2)cn1 | 86.1% (active) |

| SMILES | inhibition |
| --- | --- |
| C=Cc1ccc(CSc2nncn3c2cc2occc23)cc1 | 31.6% (inactive) |
| O=C(NCCOc1cccc(C(F)(F)F)c1)c1ccc(Cl)c([N+](=O)[O-])c1 | 54.2% (active) |
| Cc1ccc(C#N)cc1NC(=O)c1ccc(C(F)(F)F)cc1 | -17.1% (inactive) |
| Nc1nc(-c2ccc(I)cc2)cs1 | inactive |
| N#Cc1ccc(CN2CC=C(c3ccc(O)cc3)CC2)c(F)c1 | -43% (inactive) |
| O=C(CN1CCN(S(=O)(=O)N2CCCCCC2)CC1)Nc1ccc2ccccc2c1 | 3.56% (inactive) |
| Cc1ccc(-n2c(-c3ccc(Cl)cc3)cc(C(=O)N3CCN(c4cccc(Cl)c4)CC3)c2C)cc1 | 33.6% (inactive) |
| COc1cc(OC)c2c(OC)c(-c3ccc4c(c3)OCO4)c(=O)oc2c1 | 70.6% (active) |
| CN(Cc1ccsc1)C(=O)Nc1ccc(C(F)(F)F)cc1 | 44.2% (inactive) |
| O=C(Nc1nc(OCC(F)(F)F)cnc1-c1ccc(Cl)cc1Cl)c1ccco1 | 64.5% (active) |
| COc1ccc(CC(=O)N2CCC(c3nc(-c4ccc(F)c(F)c4)no3)CC2)cc1 | 51.3% (active) |
| N[C@@H](CO)C(=O)Nc1ccc(Cc2ccccc2)cc1 | 89.6% (active) |
| S=C(Nc1ccc2c(c1)OCO2)Nc1ccccc1Cl | 19.5% (inactive) |
| O=C1OCC(CO)(CO)N=C1NNc1ccc(I)cc1 | 36.3% (inactive) |
| Cc1ccc(=O)n(CC(=O)Nc2ccc(Sc3ccccc3Cl)cc2)n1 | 5.63% (inactive) |
| COC(=O)c1ccc2c(c1)S(=O)(=O)N(C1CCCCC1C)C2=O (stereo unspecified) | 81.4% (active) |
| O=C(CC[N+](=O)[O-])OC[C@H]1O[C@@H](O)[C@H](OC(=O)CC[N+](=O)[O-])[C@@H](OC(=O)CC[N+](=O)[O-])[C@@H]1OC(=O)CC[N+](=O)[O-] | 82.8% (active) |
| COC(=O)c1ccc(CN(Cc2ccco2)Cc2ccc(C)s2)o1 | 73.9% (active) |
| NC(=O)c1c(NC(=O)CC23CC4CC(CC(C4)C2)C3)sc2c1CCC2 | 70.6% (active) |
| c1ccc(N=c2scc(-c3ccccc3)n2CC2CCCO2)cc1 (stereo unspecified) | 20.4% (inactive) |
| C=CS(=O)(=O)Oc1ccccc1 | 78.9% (active) |
| O=C(O)c1cc(Br)ccc1N=Cc1nc(-c2ccc(Cl)cc2)oc1O | 50.4% (active) |

| SMILES | inhibition |
| --- | --- |
| COc1ccc2oc(=Nc3cccc(C#N)c3)c(-c3nc4ccccc4[nH]3)cc2c1 | -9.36% (inactive) |
| C=CC[n+]1c(-c2ccccc2)csc1Nc1ccccc1OC | 88.1% (active) |
| CN(Cc1nc2scc(-c3ccco3)c2c(=O)[nH]1)C1CCCCC1 | -6.13% (inactive) |
| CCc1ccc(CN(C)C(=O)c2cc(COc3ccc(OC)cc3Cl)on2)nc1 | 73% (active) |
| Cc1cccc(OC(C)C(=O)Nc2nc(C(C)C)cs2)c1 (stereo unspecified) | 29.5% (inactive) |
| c1ccc(-c2nc3c(ccc4ccccc43)[nH]2)cc1 | 89.8% (active) |
| Cc1cnc(NC(=O)C(C)Oc2cccc(Cl)c2)s1 (stereo unspecified) | 9.6% (inactive) |
| O=C(Nc1cccc(/C=C/c2ccccn2)c1)C1CCCC1 | 97.1% (active) |
| CCC(C)c1ccc(NC(=O)CNc2ccc(F)c(C(=O)OC)c2)cc1 (stereo unspecified) | -5.36% (inactive) |
| Cc1nc2nc(CC(=O)N3CCOCC3)nn2c(C)c1Cl | 52.5% (active) |
| N#CC(C#N)=NNc1ccc2c(c1)OCO2 | 45.5% (inactive) |
| Oc1ccc(-c2nc3c4cnn(-c5ccccc5Cl)c4ncn3n2)cc1 | 44.1% (inactive) |
| O=S(=O)(NC1CCCCCCC1)c1ccccc1F | 29.7% (inactive) |
| Cc1cccc(CN2CCC(C(=O)Nc3cccc(-c4cccc(F)c4)c3)CC2)n1 | 76.4% (active) |
| O=C(Cn1ccc(=O)[nH]c1=O)NNc1ccc(Cl)c(Cl)c1 | 97.2% (active) |
| CC(C(=O)Nc1ccc(C#N)cc1)N1CC=C(c2ccccc2)CC1 (stereo unspecified) | 49.1% (inactive) |
| COc1ccc(N2C(=O)C3N=NN(Cc4cc(C)ccc4C)C3C2=O)cc1Cl (stereo unspecified) | -29.4% (inactive) |
| COc1ccccc1NC(=O)c1ccc2noc(-c3ccccc3)c2c1 | 42.1% (inactive) |
| CCC(Sc1ncnc2c1nnn2-c1ccc(F)cc1)C(=O)OC (stereo unspecified) | 42.6% (inactive) |
| NC(CCc1ccccc1)c1csc(Nc2nccc(C(F)(F)F)n2)n1 (stereo unspecified) | 50.5% (active) |
| CCN(CC)c1nc2sc(C(=O)NC3(C)CCCC3)cc2s1 | 32.9% (inactive) |
| COc1cc(CNc2ccc3nc(C)sc3c2)ccc1OC(F)F | 78.4% (active) |
